From the supplement of paper PMC8975748
Where a name gives a salt, the structure may show the parent alone. ± gives the standard deviation of the averaged measurements.

How the values were obtained:
[1] = tested on: Saccharomyces cerevisiae BY4741 SeMeCo community; assay: mean cell size (pixel area) (pixels); higher = larger cells; details: 10 µM; 24 h; SM minimal medium
Outline: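 For 24 h, 70 µl of yeast culture diluted to OD600 = 0.3 from an overnight preculture at OD600 = 1.0 was kept in SM medium in 384-well plates acoustically predosed with drug, final 10 µM. The strain was Saccharomyces cerevisiae BY4741 forming a fluorescent community of four plasmids, each complementing one auxotrophy and carrying a fluorescent marker. Automated confocal microscopy of paraformaldehyde-fixed cells, analysed in Harmony, provided mean cell pixel area per well, which was averaged over 3 replicates. Same SeMeCo high-content imaging drug screen: Selleck FDA-approved drugs at 10 µM, 24 h in SM medium, 384-well plates, 3 replicates.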

[2] = tested on: Saccharomyces cerevisiae BY4741 SeMeCo community; assay: z-score of prototroph abundance vs DMSO median; higher = larger share of this subpopulation than in DMSO controls; details: 10 µM; 24 h; SM minimal medium; subpopulation (auxotrophy): Prototroph
Outline: (§1)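 Cells of a Saccharomyces cerevisiae BY4741 community, carrying four plasmids that each restored one auxotrophy and encoded a distinct fluorescent protein, were pre-grown overnight to OD600 1.0 and diluted to 0.3. A 70 µl volume was added to 384-well plates acoustically predosed with library drugs (10 µM final) and grown 24 h in minimal SM medium. After paraformaldehyde fixation, automated confocal microscopy was used, with single-auxotroph fluorescent strains for thresholds and autofluorescence correction. The abundance of each subpopulation was scored as a z-score against the vehicle-well median.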

[3] = tested on: Saccharomyces cerevisiae BY4741 SeMeCo community; assay: z-score of subpopulation abundance vs DMSO median, subpopulation auxotrophic for M; higher = larger share of this subpopulation than in DMSO controls; details: 10 µM; 24 h; SM minimal medium; subpopulation (auxotrophy): M
Outline: as §1

[4] = tested on: Saccharomyces cerevisiae BY4741 SeMeCo community; assay: z-score of subpopulation abundance vs DMSO median, subpopulation auxotrophic for L; higher = larger share of this subpopulation than in DMSO controls; details: 10 µM; 24 h; SM minimal medium; subpopulation (auxotrophy): L
Outline: as §1

[5] = tested on: Saccharomyces cerevisiae BY4741 SeMeCo community; assay: z-score of subpopulation abundance vs DMSO median, subpopulation auxotrophic for U; higher = larger share of this subpopulation than in DMSO controls; details: 10 µM; 24 h; SM minimal medium; subpopulation (auxotrophy): U
Outline: as §1

[6] = tested on: Saccharomyces cerevisiae BY4741 SeMeCo community; assay: z-score of subpopulation abundance vs DMSO median, subpopulation auxotrophic for H; higher = larger share of this subpopulation than in DMSO controls; details: 10 µM; 24 h; SM minimal medium; subpopulation (auxotrophy): H
Outline: as §1

[7] = tested on: Saccharomyces cerevisiae BY4741 SeMeCo community; assay: z-score of subpopulation abundance vs DMSO median, subpopulation auxotrophic for LU; higher = larger share of this subpopulation than in DMSO controls; details: 10 µM; 24 h; SM minimal medium; subpopulation (auxotrophy): LU
Outline: as §1

[8] = tested on: Saccharomyces cerevisiae BY4741 SeMeCo community; assay: z-score of subpopulation abundance vs DMSO median, subpopulation auxotrophic for LM; higher = larger share of this subpopulation than in DMSO controls; details: 10 µM; 24 h; SM minimal medium; subpopulation (auxotrophy): LM
Outline: as §1

[9] = tested on: Saccharomyces cerevisiae BY4741 SeMeCo community; assay: z-score of subpopulation abundance vs DMSO median, subpopulation auxotrophic for HM; higher = larger share of this subpopulation than in DMSO controls; details: 10 µM; 24 h; SM minimal medium; subpopulation (auxotrophy): HM
Outline: as §1

[10] = tested on: Saccharomyces cerevisiae BY4741 SeMeCo community; assay: z-score of subpopulation abundance vs DMSO median, subpopulation auxotrophic for UM; higher = larger share of this subpopulation than in DMSO controls; details: 10 µM; 24 h; SM minimal medium; subpopulation (auxotrophy): UM
Outline: as §1

[11] = tested on: Saccharomyces cerevisiae BY4741 SeMeCo community; assay: z-score of subpopulation abundance vs DMSO median, subpopulation auxotrophic for HL; higher = larger share of this subpopulation than in DMSO controls; details: 10 µM; 24 h; SM minimal medium; subpopulation (auxotrophy): HL
Outline: as §1

[12] = tested on: Saccharomyces cerevisiae BY4741 SeMeCo community; assay: z-score of subpopulation abundance vs DMSO median, subpopulation auxotrophic for HLM; higher = larger share of this subpopulation than in DMSO controls; details: 10 µM; 24 h; SM minimal medium; subpopulation (auxotrophy): HLM
Outline: as §1

[13] = tested on: Saccharomyces cerevisiae BY4741 SeMeCo community; assay: z-score of subpopulation abundance vs DMSO median, subpopulation auxotrophic for HUM; higher = larger share of this subpopulation than in DMSO controls; details: 10 µM; 24 h; SM minimal medium; subpopulation (auxotrophy): HUM
Outline: as §1

[14] = tested on: Saccharomyces cerevisiae BY4741 SeMeCo community; assay: z-score of subpopulation abundance vs DMSO median, subpopulation auxotrophic for LUM; higher = larger share of this subpopulation than in DMSO controls; details: 10 µM; 24 h; SM minimal medium; subpopulation (auxotrophy): LUM
Outline: as §1

[15] = tested on: Saccharomyces cerevisiae BY4741 SeMeCo community; assay: z-score of subpopulation abundance vs DMSO median, subpopulation auxotrophic for HLUM; higher = larger share of this subpopulation than in DMSO controls; details: 10 µM; 24 h; SM minimal medium; subpopulation (auxotrophy): HLUM
Outline: as §1

[16] = tested on: Saccharomyces cerevisiae BY4741 SeMeCo community; assay: z-score of subpopulation abundance vs DMSO median, subpopulation auxotrophic for HU; higher = larger share of this subpopulation than in DMSO controls; details: 10 µM; 24 h; SM minimal medium; subpopulation (auxotrophy): HU
Outline: as §1

[17] = tested on: Saccharomyces cerevisiae BY4741 SeMeCo community; assay: z-score of subpopulation abundance vs DMSO median, subpopulation auxotrophic for HLU; higher = larger share of this subpopulation than in DMSO controls; details: 10 µM; 24 h; SM minimal medium; subpopulation (auxotrophy): HLU
Outline: as §1

Row | SMILES | mean cell size [1] | z-score of prototroph abundance [2] | z-score of subpopulation abundance [3] | z-score of subpopulation abundance [4] | z-score of subpopulation abundance [5] | z-score of subpopulation abundance [6] | z-score of subpopulation abundance [7] | z-score of subpopulation abundance [8] | z-score of subpopulation abundance [9] | z-score of subpopulation abundance [10] | z-score of subpopulation abundance [11] | z-score of subpopulation abundance [12] | z-score of subpopulation abundance [13] | z-score of subpopulation abundance [14] | z-score of subpopulation abundance [15] | z-score of subpopulation abundance [16] | z-score of subpopulation abundance [17]
1 | CC1CCc2c(N3CCC(O)CC3)c(F)cc3c(=O)c(C(=O)O)cn1c23 (centres undefined) [Nadifloxacin] | 12.6 ± 0.13 | -0.14 | 0.33 | 0.77 | 0.05 | -0.1 | 0.62 | 0.06 | 0 | -0.28 | 0 | 0.15 | -0.22 | 0.27 | 0.26 | – | –
2 | COc1cc(O)c(C(=O)Nc2nc(C(=O)NCCN(C(C)C)C(C)C)cs2)cc1OC [Acotiamide] | 12.14 ± 0.12 | -0.88 | 0.17 | 1.18 | -0.39 | 0.24 | 0.41 | 1.66 | 0.64 | – | 1.99 | 0.73 | 0.93 | 1.3 | 1.15 | -0.06 | –
3 | CN1CCN(CC(=O)N2c3ccccc3C(=O)Nc3cccnc32)CC1 [Pirenzepine dihydrochloride] | 11.97 ± 0.054 | 0.72 | -0.96 | -0.62 | -0.46 | 0.01 | -0.44 | -0.32 | -0.85 | -0.76 | -0.63 | -0.87 | -0.75 | -1.37 | -0.89 | -0.67 | –
4 | COc1cc(C(C)=O)ccc1OCCCN1CCC(c2noc3cc(F)ccc23)CC1 [Iloperidone] | 12.4 ± 0.16 | -0.06 | 0.33 | 0.2 | -0.16 | 0.05 | -0.41 | 0.71 | 0.05 | -0.39 | 0.55 | 0.44 | -0.98 | 0.9 | -0.49 | -0.38 | –
5 | CO/N=C(\C(=O)N[C@@H]1C(=O)N2C(C(=O)[O-])=C(C[n+]3cccc4c3CCC4)CS[C@H]12)c1csc(N)n1 [Cefpirome sulfate] | 12.5 ± 0.22 | -0.2 | – | – | -0.71 | 0.64 | – | 0.27 | 0.31 | 0.21 | -0.18 | -0.14 | 0 | 0.18 | 0.23 | -0.75 | -0.14
6 | Oc1c(Cl)cc(Cl)c2cccnc12 [Chloroxine] | – | -16.8 | – | -0.75 | -1.29 | 13.2 | – | 10.6 | 28.2 | 1.02 | – | 45.7 | 19.8 | 17.1 | 32.5 | 12.7 | 33.8
7 | Clc1ccc(CCC(Cn2ccnc2)Sc2c(Cl)cccc2Cl)cc1 (centres undefined) [Butoconazole nitrate] | – | -7.6 | – | -1.91 | – | 30.8 | – | -0.84 | 1.46 | 0.67 | 14.5 | – | 5.03 | – | 20.4 | 13.3 | 12.5
8 | Cc1ccc(S(=O)(=O)NC(=O)NN2CC3CCCC3C2)cc1 (centres undefined) [Gliclazide] | 12.6 ± 0.2 | 0.12 | – | -0.2 | -0.1 | -0.29 | – | -0.15 | 0.02 | 0.59 | 0.12 | -0.16 | – | -0.57 | – | -0.25 | -0.52
9 | CC(=O)Oc1ccccc1C(=O)O [Aspirin] | 12.5 ± 0.23 | -0.19 | – | -0.15 | -0.25 | 0.67 | – | 0.16 | -0.38 | – | 0.18 | 0.21 | – | -0.25 | -0.5 | -0.71 | -0.85
10 | CCN1CC(CCN2CCOCC2)C(c2ccccc2)(c2ccccc2)C1=O (centres undefined) [Doxapram HCl] | 12.5 ± 0.14 | 0.14 | 0 | -1.14 | 0.42 | -0.42 | -1.17 | -0.29 | -0.61 | 0.7 | -1.3 | -1.09 | 0.9 | -0.43 | -0.71 | -0.57 | –
11 | NC[C@H]1O[C@H](O[C@H]2[C@H](O[C@@H]3O[C@H](CO)[C@@H](O)[C@H]3O)[C@@H](O)[C@H](N)C[C@@H]2N)[C@H](N)[C@@H](O)[C@@H]1O [Ribostamycin Sulfate] | 12.13 ± 0.035 | – | -0.49 | -0.39 | – | -0.21 | 0.09 | -0.67 | 0.04 | 0.36 | -0.49 | -0.38 | 0.24 | – | 0.36 | -0.5 | –
12 | COc1cc(NS(=O)(=O)c2ccc(N)cc2)ncn1 [Sulfamonomethoxine] | – | 0 | -0.64 | 0 | – | -0.96 | 1.01 | -0.55 | -1.46 | 0.65 | -0.82 | -0.64 | 0.06 | 0.5 | 0.33 | – | –
13 | CCN(CC)CCNC(=O)c1cc(Cl)c(N)cc1OC [Metoclopramide] | 12 ± 0.25 | – | 0.35 | -0.22 | 1.49 | -0.88 | 0.6 | 0.08 | – | – | – | 0.54 | 0.35 | 1.17 | 1.06 | 1.02 | –
14 | CC(C)COc1ccc(CNC(=O)N(Cc2ccc(F)cc2)C2CCN(C)CC2)cc1 [Pimavanserin] | – | -0.05 | 1.1 | -1.18 | 0.22 | -0.39 | 0.32 | – | -0.22 | -0.58 | 0.41 | 0.27 | -0.82 | -0.56 | – | 1.4 | –
15 | CN[C@@H]1[C@@H](O)[C@@H](O[C@@H]2[C@@H](O)[C@H](O[C@H]3O[C@H](CN)[C@@H](O)[C@H](O)[C@H]3O)[C@@H](N)C[C@H]2NC(=O)[C@@H](O)CN)OC[C@]1(C)O [Isepamicin Sulphate] | – | -0.32 | 0 | -1.49 | – | -0.38 | -0.44 | -0.22 | -0.49 | 1.19 | -1.07 | -0.7 | 0.82 | 0.03 | -0.09 | 1.15 | –
16 | CCCCNC(=O)NS(=O)(=O)c1ccc(C)cc1 [Tolbutamide] | 12.5 ± 0.33 | 0.43 | -0.57 | -0.55 | 0.61 | -0.84 | -1.03 | -0.86 | -0.14 | -0.16 | -0.54 | – | -0.36 | -1 | – | -0.31 | –
17 | CCN(CC)CCNC(=O)c1cc(Cl)c(N)cc1OC [Metoclopramide HCl] | 12.4 ± 0.31 | 0.83 | 1.12 | -0.18 | -1.06 | – | -1.25 | – | 1.14 | -1.49 | 0.1 | -0.58 | -1.06 | -0.48 | -0.49 | – | –
